Source: PubChem
KKLEB cytotox – cytotoxicity in KKLEB CF airway cells, primary screen, cytotoxicity control for CF NF-kB inhibitor project, cell-based, uHTS, fluorescence assay plates | hit rate 0.36% among 360,000 | activity change (cytotoxicity), % at 5 µM | AID 602141, 2011 | KKLEB CF airway cells viability, ATPlite luminescence, overnight; active compounds read low; cells stimulated with P. aeruginosa culture filtrate;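 active means corrected activity change at or below -50% at 5 µM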
CHOP inhibitor – inhibitors of CHOP promoter induction, primary screen, cell-based, unfolded protein response, luciferase reporter. CHO-K1 CHOP-promoter luciferase, tunicamycin-induced, 15-18 h. inhibition, % at 10 µM. hit rate 3.8% among 220,000. AID 2732, 2010;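 active means compounds that reduced the stress-induced luciferase reporter signal by more than about 70% of percent inhibition, limit read from the data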;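 further: 0% = tunicamycin plus vehicle and 100% = wells without tunicamycin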
MITF TRPM1 inh – inhibitors of MITF-dependent TRPM1 promoter reporter, primary screen, cell-based, SK-MEL-5, single point, luciferase | SK-MEL-5 TRPM1 promoter luciferase, 24 h | hit rate 0.83% among 330,000 | inhibition, % at 12.5 µM;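 active means mean inhibition across replicates of 60% or more, whatever share of single replicates reaches that level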
CF NFkB inh – inhibitors of PAF-induced NF-kB signaling, primary screen, cell-based, GFP fluorescence, uHTS; inhibition, % at 5 µM; hit rate 0.86% among 360,000; AID 588850, 2011; KKLEB NF-kB-GFP reporter, GFP fluorescence overnight;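 active means at least 50% inhibition at 5 µM, scaled per plate between neutral and stimulator controls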;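 further: PAF is a Pseudomonas aeruginosa culture filtrate used as stimulus; plate controls were PAF-stimulated DMSO wells for no effect and unstimulated DMSO wells for full effect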
Peg3 prom inh – Peg3 promoter-driven luciferase inhibitors, primary screen, cell-based, HeLa, luciferase luminescence. HeLa PEG-Prom luciferase reporter, overnight. inhibition, % at 20 µM. hit rate 1.7% among 360,000. AID 588405, 2011;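 active means inhibition of at least 50% at 20 µM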
HIF-2a block – HIF-2a reporter inhibitors, primary screen, luminescence, 786-0 RCC cells. 786-0 RCC cells HIF-2a reporter, luciferase luminescence, overnight. inhibition, % at 18.8 µM. hit rate 0.72% among 360,000. AID 624352, 2012;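 active means inhibition of the luminescence signal of 40% or more relative to plate controls, in a single-dose primary screen at 18.75 µM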
CHOP inh conf – retest of CHOP induction inhibitors, confirmation, cell-based. shares compounds with CHOP inhibitor. CHO-CHOP promoter luciferase reporter, tunicamycin-induced, luminescence. inhibition, % at 10 µM. hit rate 45% among 2,100;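 active means mean of three repeat readings of reporter signal inhibition above a set limit, cut at about 70% in these data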;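 further: 0% = tunicamycin plus vehicle and 100% = wells lacking tunicamycin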
Starred values were filed as active, the others as inactive; · = not tested or not shown. Hits are enriched below; roughly 4.3% of the tested compounds scored in any of these assays.

SMILES | KKLEB cytotox | CHOP inhibitor | MITF TRPM1 inh | CF NFkB inh | Peg3 prom inh | HIF-2a block | CHOP inh conf
CCCCC1=CC2=C(c3ccco3)C(=O)C(C)(OC(=O)c3ccc(OC)cc3)C(=O)C2=CN1Cc1ccco1 (stereo not given) | 4 | 102* | -2 | 6 | 21 | 25 | 37
O=C(NNc1ccc(C2CCCCC2)cc1)C(O)(c1ccccc1)c1cccs1 (stereo not given) | 5 | 106* | 4 | -12 | 45 | -2 | -3
CCOC(=O)c1c(N)sc(C(O)(C(F)(F)F)C(F)(F)F)c1-c1ccc(Cl)cc1 | 10 | 98* | 8 | 1 | 44 | 17 | 121*
O=C(Cn1c2ccc(F)cc2c2nc3n(c(=O)c21)CCS3)Nc1ccc(Cl)cc1F | -1 | 96* | -6 | -20 | 30 | 12 | 19
Nc1ccc(CC(N)c2csc(Nc3cc(Oc4ccccc4)ncn3)n2)cc1 (stereo not given) | -1 | · | · | 3 | 15 | 17 | ·
CCOc1ccccc1N1CCN(C(=O)c2cc(-c3cccnc3)nc3c(Cl)cccc23)CC1 | -16 | · | 32 | 32 | 27 | 3 | ·
CC(NC(=O)/C(C#N)=C/c1ccc(Cl)c([N+](=O)[O-])c1)c1ccccc1 (stereo not given) | · | 105* | · | · | · | · | 94*
CCN=C1S/C(=C\c2cc(OCC)c(O)cc2Br)C(=O)N1CC | -29 | 108* | -15 | 47 | 51* | 15 | 37
CCN(C(=O)c1cc2c(=O)[nH]c3ccc(C)cc3c2s1)c1cccc(C)c1 | -10 | 98* | -18 | 16 | 12 | 0 | 18
Cc1cc(C)c(C)c(OCc2nc(-c3cccnc3)no2)c1 | 0 | 97* | 2 | 10 | -36 | -19 | 35
CC(C)Oc1ccc(CNC(=O)CC(c2ccccc2)c2cc(Cl)ccc2O)cc1 (stereo not given) | -11 | 98* | 14 | 7 | 34 | 7 | 104*
Cc1ccc(NC(=O)C(=O)NCC2OCCc3ccccc32)cc1 (stereo not given) | 19 | 105* | -24 | 0 | -27 | -21 | 102*
COC(=O)c1cn(-c2nc3ccccc3s2)nn1 | · | · | · | · | · | -10 | ·
COCCN1C(=O)c2oc3ccccc3c(=O)c2C1c1cccc(O)c1 (stereo not given) | 4 | 34 | -1 | -16 | 13 | -9 | ·
O=C(COc1ccc(Cl)cc1)N(Cc1ccccc1)c1nc(-c2ccccc2)cs1 | -2 | 103* | 1 | 3 | 55* | 13 | 54
CCOC(=O)/C=c1/s/c(=C/c2ccc3cc(OC)ccc3c2)c(=O)n1CC(=O)NCc1ccc2c(c1)OCO2 | -3 | · | -2 | -2 | 4 | 11 | ·
COc1ccc(CNC(=O)CN(c2ccccc2OC)S(=O)(=O)c2cccs2)cc1 | 14 | · | -7 | -16 | 14 | 7 | ·
CCCCCCCC(=O)N/N=C/c1ccc(Br)cc1 | 13 | 97* | -1 | -7 | 8 | -3 | 132*
O=c1c2ccccc2nc2n1CCN2Cc1ccc(Cl)cc1 | 2 | 99* | -9 | 8 | -34 | -101 | 95*
COc1ccccc1N1CCN(C(=O)c2cc3n(n2)C(C(F)(F)F)CC(c2ccco2)N3)CC1 (stereo not given) | 7 | 38 | 6 | -11 | 18 | 17 | ·
CC(C)(C)c1ccc(C2(C)NC(=O)NC2=O)cc1 (stereo not given) | 0 | · | -12 | 11 | 7 | 10 | ·
Cn1c(SCC(=O)N/N=C/c2ccc([N+](=O)[O-])s2)nnc1-c1ccccc1 | -14 | 105* | 71* | -3 | 64* | 16 | -8
CN(CCCNC(=O)CCc1cn(C)c2ccccc12)C1CCCCC1 | -1 | · | 4 | 11 | 10 | 23 | ·
CNC(=O)c1ccc2cc(OC)c(OC)cc2c1 | 15 | · | · | -14 | -13 | 1 | ·
COCCCNc1nc2c(c(=O)n(Cc3ccc(F)cc3)c(=O)n2C)n1C | -4 | · | 8 | 9 | 2 | 4 | ·
SMILES | KKLEB cytotox | CHOP inhibitor | MITF TRPM1 inh | CF NFkB inh | Peg3 prom inh | HIF-2a block | CHOP inh conf
CN(Cc1ccc(Cl)cc1)C(=O)CCl | -57* | 104* | 9 | 50* | 18 | -6 | 32
CCC(C)(C)NC(=O)C(c1cccn1C)N(C(=O)Cn1nnc2ccccc21)c1ccc(NC(C)=O)cc1 (stereo not given) | -2 | 8 | 6 | 14 | 20 | 19 | ·
CCOC(=O)c1sc(NC(=O)CSc2n[nH]c(-c3ccccc3)n2)c(C#N)c1C | -15 | 44 | -4 | 35 | 14 | -30 | ·
CC(/C=N/n1c(COc2ccccc2)n[nH]c1=S)=C\c1ccccc1 | 12 | 111* | 2 | 1 | 22 | 25 | -8
Fc1cccc(NC(=S)NCc2ccc(Cl)cc2)c1 | 11 | 39 | 9 | -7 | -17 | -7 | ·
O=C(c1ccc(Cl)cc1)N1N=CCC1(O)c1ccc(Cl)cc1 (stereo not given) | 2 | · | 12 | 3 | 4 | -1 | ·
Cc1cccc(OC(=O)Cn2c(C(F)(F)F)nc3ccccc32)c1 | -18 | 5 | 4 | -2 | 5 | 17 | ·
O=C(CSc1ncc(C(=O)O)n1-c1ccc(F)cc1)NCc1ccc2c(c1)OCO2 | 6 | 14 | 13 | 14 | -3 | 18 | ·
CC1CCc2c(sc3ncn(CC(=O)N=Nc4c(O)[nH]c5ccccc45)c(=O)c23)C1 (stereo not given) | 14 | 105* | 15 | -1 | 39 | 21 | 113*
O=C(COc1ccc(S(=O)(=O)N2CCOCC2)cc1)N1CCOCC1 | 5 | · | 4 | -8 | 8 | 20 | ·
Cc1nc2c(ccc3nc(NC(=O)c4ccc5c(c4)OCCO5)sc32)s1 | -53* | 100* | -6 | 14 | -5 | -173 | 43
Cc1cc(Nc2ccccc2)nc(-c2ccccc2O)n1 | -5 | 96* | -30 | -4 | -135 | -219 | 100*
O=C(/C=C/c1ccccc1)Nc1cc(NC(=O)/C=C/c2ccccc2)cc(C(=O)O)c1 | 16 | · | 18 | -6 | 14 | 19 | ·
Oc1ccc(/C=N/N2CCN(C3c4ccccc4-c4ccccc43)CC2)c(O)c1 | 10 | 100* | 15 | 12 | 15 | 11 | 112*
COc1ccc(OC)c2sc(NC(=O)c3ccc(Cl)s3)nc12 | -18 | 103* | · | 32 | -20 | -52 | 86*
O=C(O)CCC(=O)c1ccc2c(c1)OCCO2 | 6 | 3 | -21 | -2 | -27 | -26 | ·
